AmpC inh no detg: qHTS Inhibitors of AmpC Beta-Lactamase (assay without detergent); 0.52% of 330,000 active; Potency, µM (series often up to 57.1 µM), for the others: top-dose activity change, negative = inhibition, most hits filed as inhibitors; AID 485341, 2010; AmpC nitrocefin hydrolysis, absorbance 480 nm, 0.0001% Triton; P00811;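 also: plate controls were no compound for no effect and no enzyme for full effect; nearly all actives have a fitted effect of over 20% in size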
Target sequence (P00811 whole entry, looked up): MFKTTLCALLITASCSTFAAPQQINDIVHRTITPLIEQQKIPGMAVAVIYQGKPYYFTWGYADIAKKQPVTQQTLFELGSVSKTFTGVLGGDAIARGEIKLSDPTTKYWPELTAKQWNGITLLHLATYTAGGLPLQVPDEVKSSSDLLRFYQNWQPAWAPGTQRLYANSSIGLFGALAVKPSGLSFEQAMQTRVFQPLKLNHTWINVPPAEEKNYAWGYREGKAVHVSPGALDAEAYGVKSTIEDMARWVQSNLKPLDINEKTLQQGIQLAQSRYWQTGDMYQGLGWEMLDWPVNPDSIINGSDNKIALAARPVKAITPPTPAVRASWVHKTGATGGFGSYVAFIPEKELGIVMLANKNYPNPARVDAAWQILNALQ
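20 mM phosphate pH 7.0 + 0.01% (detergent screen) or 0.0001% Triton X-100; 5.3 nM AmpC reagent; cpd preinc 15 min RT; nitrocefin (800 uM stock) to start; A480 q20 s × 4 min; Activity was normalised to no-enzyme and no-compound control wells.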
Sm TGR block: qHTS Assay for the Inhibitors of Schistosoma Mansoni Peroxiredoxins; purified TGR, DTNB reduction, TNB absorbance 405 nm; AID 485364, 2010; Schistosoma mansoni thioredoxin glutathione reductase (TGR), Q962Y6; 3% of 360,000 active; Potency, µM (doses to about 114 µM), for inactives: top-dose activity change, negative = inhibition, hits mostly inhibitors; also: nearly all actives have a fitted effect of over 60% in size
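TGR 20 nM + NADPH 100 uM (dispensed conc.), cpd preinc 15 min RT; start with NADPH (500 uM addition) then DTNB (15 mM addition). Kinetic TNB absorbance, 405 nm filter. Four-parameter Hill fit across titration.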
AmpC detergent: qHTS Inhibitors of AmpC Beta-Lactamase (assay with detergent). P00811. AmpC hydrolysis of nitrocefin, absorbance 480 nm, 0.01% Triton. Potency, µM (series often up to 114 µM), inactives show at the highest dose activity change, negative = inhibition, actives largely listed as inhibitors. 0.041% of 370,000 active. AID 485294, 2010;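 also: 0% = no-compound wells and -100% = no-enzyme wells; nearly all actives have a fitted effect of over 25% in size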
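20 mM phosphate pH 7.0 + 0.01% (detergent screen) or 0.0001% Triton X-100; 5.3 nM AmpC reagent; cpd preinc 15 min RT; nitrocefin (800 uM stock) to start; A480 q20 s × 4 min; Activity was normalised to no-enzyme and no-compound control wells.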
* marks the source's active call; other numbers are inactive results; u = inconclusive; x = no result given; [ ] = dose if it differs, or a comment. Most compounds without a hit are left out; they make up all but 3.3% or so of the library. Calls follow the shape of the dose curve; as a rule, active = well fitted curve in the direction sought with a large enough effect; inconclusive = small, poorly fitted or top-dose-only effect, or another doubt; inactive = no such curve, though single readings can be large; an effect the other way counts as inactive or inconclusive. Unless noted, % is scaled to controls: 0 for no effect and ±100 for the full control effect; potency is read from the fitted curve at half-maximal effect.

SMILES | AmpC inh no detg | Sm TGR block | AmpC detergent
CC(CNC(=O)c1ccc2nc(Cc3ccccc3)oc2c1)c1ccccc1 (stereo not given) | x | 2.9% | -3.5%
Cc1ccc(CCNC(=O)C2CCC(=O)N(Cc3ccccc3F)C2)o1 (stereo not given) | 35.5% | 44.7µM* | 10.3%
O=C(CN1C(=O)NC2(CCc3ccccc32)C1=O)NCC(=O)Nc1ccc(F)cc1 (stereo not given) | -24.7% | -1.6% | u
CC(=O)Nc1ccc(N(C(=O)c2cnccn2)C(C(=O)NC2CCCCC2)c2ccc(F)cc2)cc1 (stereo not given) | 129.0% | 6.9% | 8.2%
O=C(C1CCCCC1)N1CCC(c2nc3ccccc3[nH]2)CC1 | -15.1% | 21.9% | -4.0%
Cc1cnc(C(=O)Nc2ccccc2-c2ccc(C)o2)cn1 | -13.0% | 20µM* | 1.4%
CC(C)(C)c1ccc2c(c1)C(c1ccc3c(c1)OCO3)CC(=O)O2 (stereo not given) | -26.6% | x | x
COc1ccc(NC(=O)CSc2nnnn2C2CC2)cc1S(=O)(=O)N1CCOCC1 | -19.1% | -6.6% | -2.2%
O=C(c1ccc2c(c1)OCO2)N1CCC2(CC1)Oc1ccc(Cl)cc1C(=O)C21CC(c2ccc(Cl)cc2)=NO1 (stereo not given) | -17.3% | -0.4% | -7.7%
COc1cc(C2C=C(C(=O)O)Nc3ncnn32)ccc1O (stereo not given) | x | 1.7% | 17.4%
O=C1C(CSCc2ccccc2)NC(=S)N1c1ccccc1 (stereo not given) | -42.7% | -11.8% | -4.8%
O=C(O)c1ccc(CSCc2ccccc2Cl)o1 | -9.2% | -34.1% | -24.9%
CCOC(=O)C1CCCN(c2c(C(=O)c3ccc(C)cc3)cnc3ccc(OCC)cc23)C1 (stereo not given) | x | -10.2% | 15.1%
O=S(=O)(c1ccccc1)N1N=C(c2ccc(O)cc2)CC1c1ccco1 (stereo not given) | 14.1µM* | -3.5% | 0.5%
CC(C)C1Nc2ccc(S(=O)(=O)N3CCOCC3)cc2NC1=O (stereo not given) | -26.1% | 6.3% | 2.0%
N#Cc1ccccc1NCc1ccccc1 | -22.0% | -2.0% | u
CN(C)S(=O)(=O)c1cccc(C(=O)NCc2ccco2)c1 | -10.4% | 44.7µM* | -9.5%
COc1ccc(N2CCC(CNC(=O)Nc3ccc(OC)cc3OC)C2)cc1 (stereo not given) | 3.0% | 44.7µM* | 1.0%
Cc1ccc2cc(CN(C(=O)c3ccco3)c3ccccc3C)c(=O)[nH]c2c1 | -23.9% | -30.1% | u
O=C(CC1CCCC1)NCCS(=O)(=O)N1CCN(c2ccc(F)cc2)CC1 | -9.7% | 1.3% | -12.8%
Cc1ccc(-n2c(C)cc(/C=C3\SC(=O)NC3=O)c2C)cc1 | -38.0% | 9.9% | 1.6%
Cc1cccc(CSc2ccc(-c3ccco3)nn2)c1 | -56.9% | u | -5.0%
COC(=O)COc1ccc(S(=O)(=O)N2CCN(c3ccccc3)CC2)cc1 | 31.7% | x | -1.3%
COc1ccc(C2N(C(=O)c3ccccc3)CCN2C(=O)c2ccc(C)cc2)cc1 (stereo not given) | 32.3% | 3.0% | u
COc1ccc(NC(=O)c2csc(Cc3ccc(Cl)cc3)n2)cc1 | -16.4% | -3.1% | -1.4%
SMILES | AmpC inh no detg | Sm TGR block | AmpC detergent
COc1ccccc1NC(=S)N(Cc1ccccc1)Cc1cccs1 | -26.6% | 2.8% | -2.6%
O=C(CN1C(=O)CCS(=O)(=O)c2ccccc21)Nc1ccc2c(c1)OCCO2 | -6.5% | -0.4% | u
COc1cc(C2Nc3c(F)cccc3C3C=CCC32)cc(Br)c1OC (stereo not given) | -31.5% | 20µM* | -1.1%
CCc1ccccc1NC(=O)CN(c1ccc(OC)cc1OC)S(=O)(=O)c1ccccc1 | 82.1% | 0.1% | -13.0%
O=c1c2ccccc2sn1-c1cc(S(=O)(=O)N2CCOCC2)ccc1N1CCOCC1 | 134.4% | 25.1µM* | u
Cc1c(NC2(c3nnnn3-c3ccc(Br)cc3)CCCCC2)c(=O)n(-c2ccccc2)n1C | 59.4% | 3.5% | 2.9%
CCOc1ccc(NC(=O)C(c2ccccn2)N(C(=O)CCl)c2ccc(OCC)cc2)cc1 (stereo not given) | 24.4% | 44.7µM* | -2.1%
CCN1CCN(CC(=O)Nc2ccc(C(C)=O)cc2)CC1 | 0.6% | u | 1.8%
CN1/C(=C\C(=O)COC(=O)c2ccco2)C(C)(C)c2ccccc21 | -14.2% | -32.0% | 7.0%
C#CCNCCS(=O)(=O)N(Cc1ccc(Br)cc1)[C@@H](CC(C)C)C(=O)O | 42.1% | x | x
CC(C)(C)NC(=O)CN(C(=O)c1snc(C(=O)NC2CCCCC2)c1N)c1ccccc1F | 24.1% | 7.1% | -9.8%
O=C(NCSc1ccncn1)c1ccccc1 | -5.9% | 28.2µM* | -9.4%
COc1cccc(Nc2nc(-c3ccccc3O)nc3ccccc23)c1 | -38.7% | 5.1% | -9.4%
Cc1ccc(S(=O)(=O)Nc2ncnc3sccc23)cc1C | -17.2% | -13.6% | 0.5%
COc1ccc(N/C=C2\C(=O)CCc3c2oc2cc(Cl)c(O)c(Cl)c32)cc1 | -46.2% | 35.5µM* | -4.7%
O=C(COC(=O)C12CC3CC(CC(C3)C1)C2)Nc1nc2c(F)c(F)c(F)cc2s1 | 10µM* | -8.0% | -0.8%
O=C(C[n+]1ccc(-c2cc(C(=O)Nc3cccc(C(F)(F)F)c3)c3ccccc3n2)cc1)c1cccc([N+](=O)[O-])c1 | 49.0% | 44.7µM* | -5.0%
Cc1nc(CS(=O)(=O)c2ccc(Cl)cc2)cc(Sc2ccc(Cl)cc2)n1 | 3.98µM* | 5.7% | 9.7%
Cc1ccc(NC(=O)C2CC(=O)Nc3ncnn32)cc1Cl (stereo not given) | -25.0% | 8.7% | u
CC1=CC(c2ccccc2)n2nc(NC(=O)CCC(=O)O)nc2N1 (stereo not given) | -10.6% | 12.6µM* | 6.6%
CC1=CCC2C(=O)N(c3nc(C)cc(C)n3)C(=O)C2C1 (stereo not given) | -1.1% | 7.6% | 1.6%
CCC(=O)NC1CC(=O)N(c2ccc3c(c2)OCCO3)C1 (stereo not given) | x | 13.4% | 2.4%
CC(=O)NCC(=O)OC(C(=O)c1ccccc1)c1ccc(Cl)cc1 (stereo not given) | 32.6% | 2.1% | u
NS(=O)(=O)c1ccc2c(c1)C1C=CCC1C(C1CC=CCC1)N2 (stereo not given) | -46.6% | u | u
COc1ccccc1CCNS(=O)(=O)c1ccc(N2CCCCS2(=O)=O)cc1 | x | 4.2% | 9.5%
CC1(c2ccc([N+](=O)[O-])cc2)NC(=O)N(CC(=O)Nc2cccnc2Cl)C1=O (stereo not given) | -13.9% | 1.1% | u
CC1=C(C#N)C(=O)N(C2CCS(=O)(=O)C2)C(=O)/C1=C\c1ccco1 (stereo not given) | -16.0% | 8.91µM* | -5.2%
Cc1ccc(S(=O)(=O)c2nc(-c3cccc(C)c3)oc2N2CCN(c3ccccc3)CC2)cc1 | x | 9.7% | -1.3%
Cc1ccc(N(Cc2ccco2)C(=O)c2cccc(S(=O)(=O)N(C)C)c2)cc1 | 30.8% | -28.3% | u
CC(C)/C=C/C(=O)N1CCCC(N2CCN(c3ccccc3F)CC2)C1 (stereo not given) | 48.0% | -23.8% | u
